Measured values reported in ChEMBL document CHEMBL3988442, “University of Dundee, Small-Polar-MMV Screening Library” (2021).

How the values were obtained:
[1] = biological target: T1, Aspartate--tRNA(Asp/Asn) ligase (Mycobacterium tuberculosis (strain ATCC 25618 / H37Rv)) (UniProt P9WFW3); experiment: Assay for Asp RNA synthetase-1 from Mycobacterium tuberculosis; type: functional; parameters: scale not given: direction of the effect not stated beside the values; details: 30 µM; further: in the data most compounds retested in dose-response had high values
T1 sequence (whole entry): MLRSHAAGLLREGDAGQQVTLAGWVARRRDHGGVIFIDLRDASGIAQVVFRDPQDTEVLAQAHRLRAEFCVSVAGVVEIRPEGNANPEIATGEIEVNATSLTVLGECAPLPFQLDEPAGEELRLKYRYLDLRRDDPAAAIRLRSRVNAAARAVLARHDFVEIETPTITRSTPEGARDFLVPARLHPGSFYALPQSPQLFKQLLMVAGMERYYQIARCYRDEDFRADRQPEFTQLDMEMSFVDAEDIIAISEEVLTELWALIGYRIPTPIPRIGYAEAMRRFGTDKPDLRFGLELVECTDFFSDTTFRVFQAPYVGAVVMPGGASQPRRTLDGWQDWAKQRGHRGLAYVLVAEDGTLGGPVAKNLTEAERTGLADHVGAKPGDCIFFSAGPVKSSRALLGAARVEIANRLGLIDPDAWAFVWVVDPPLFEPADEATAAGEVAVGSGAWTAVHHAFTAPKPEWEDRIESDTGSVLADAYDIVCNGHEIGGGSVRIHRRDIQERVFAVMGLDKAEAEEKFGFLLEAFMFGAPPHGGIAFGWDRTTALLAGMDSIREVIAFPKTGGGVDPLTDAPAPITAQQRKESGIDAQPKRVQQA

[2] = biological target: Shiga toxin 2 (Escherichia coli O157:H7) (UniProt P09385+P09386); experiment: E. coli 0.157:H7 Shiga Toxin SOP - stx2 screening assay; type: functional; parameters: scale not given: direction of the effect not stated beside the values; details: 30 µM

Row | Structure (SMILES) | Percent Effect [1] [%] | Percent Effect [2] [%]
1 | Cc1noc(C)c1CN(C)C(=O)c1ccc(NC2CC2)nc1 | 5.06 | 26.3
2 | c1csc(N2CCCN(Cc3nc(C4CC4)no3)CC2)n1 | -1.91 | 12.8
3 | CC(C)COC(C)C(=O)NCc1ccc(N(C)C)cc1 (stereo not drawn) | 5.65 | -8.68
4 | Cc1nc(N2CCN(C(=O)C(C)(C)C)CC2)cc(-n2cnc(C)c2C)n1 | 0.832 | -43.6
5 | COCc1nc(C(=O)NS(=O)(=O)c2ccc(C)cc2C)cs1 | 0.811 | -0.5
6 | Cc1ccc(C)c(OCCN2CCC(N3CCNC3=O)CC2)c1 | 0.583 | -1.43
7 | COc1ccc(OCc2nc(C(=O)N3CC[C@H](O)[C@@H](O)C3)co2)cc1 | -0.903 | 8.98
8 | CC(C)c1nc2n(n1)CC(NCc1nnc(-c3ccco3)o1)CC2 (stereo not drawn) | -3.46 | 11.7
9 | CN1CCN(C(=O)CC2CCN(CCc3ccccn3)CC2)CC1 | -2.94 | 8.24
10 | Cc1cnn(CC2CN(Cc3nc4ccccc4nc3C)CCO2)c1 (stereo not drawn) | -3.52 | -0.0617
11 | COCC(O)CN(C)C(=O)NC1CCN(Cc2ccccn2)CC1 (stereo not drawn) | -3.52 | -36.8
12 | CCN(Cc1ccccc1)C(=O)CN1CCCC(Cn2cncn2)C1 (stereo not drawn) | 2.11 | 3.34
13 | Cc1nc(CC(=O)N2CCCN(c3ccc(C#N)cc3)CC2)cs1 | -8.71 | -26.6
14 | CC(C)Oc1cc(N2CCC(N3CCC(O)CC3)CC2)nc(N)n1 | -2.8 | 2.73
15 | CN(C)c1ccc(NC(=O)NCc2ccccn2)cn1 | 3.94 | -60.4
16 | Cc1ccc(S(=O)(=O)N2CCOc3ccccc32)cc1C(=O)O | -1.83 | -32.8
17 | Cc1cc(C(=O)N2C[C@@H](C(=O)O)[C@H](c3ccccc3C)C2)c(C)o1 | 6.11 | -22
18 | CNC(=O)c1cnc(/C=C/c2ccc(OC)c(O)c2)s1 | 1.65 | -56.5
19 | O=C(CN1C=Nc2ccccc2S1(=O)=O)NCCc1cccs1 | 0.225 | -2.28
